Data from PubChem BioAssay (NCATS).
Inconclusive results are not listed. Active and inactive are the calls of the source. Unless noted, the call rests on the fitted dose curve.

What was measured:
[1] = qHTS for Inhibitors of the Functional Ribonucleoprotein Complex (vRNP) of Lassa (LASV) Arenavirus: LASV Primary Screen - GLuc reporter signal (AID 1347082; calls by dose curve; tested in HEK293 reporter line; further: nearly all actives have a fitted effect of over 60% in size)
[2] = qHTS for Inhibitors of the Functional Ribonucleoprotein Complex (vRNP) of Lassa (LASV) Arenavirus: Viability assay - alamar blue signal for LASV Primary Screen (AID 1347083; calls by dose curve; tested in HEK293 reporter line; further: nearly all actives have a fitted effect of over 80% in size)
[3] = qHTS for Inhibitors of the Functional Ribonucleoprotein Complex (vRNP) of Lymphocytic Choriomeningitis Arenaviruses (LCMV): Viability assay - alamar blue signal for LCMV Primary Screen (AID 1347085; calls by dose curve; tested in HEK293 reporter line; further: nearly all actives have a fitted effect of over 80% in size)
[4] = molecular target: Nucleoprotein (Lymphocytic choriomeningitis virus (strain Armstrong)) (UniProt P09992); assay: qHTS for Inhibitors of the Functional Ribonucleoprotein Complex (vRNP) of Lymphocytic Choriomeningitis Arenaviruses (LCMV): LCMV Primary Screen - GLuc reporter signal (AID 1347086); further: nearly all actives have a fitted effect of over 70% in size
Chain of Nucleoprotein (Lymphocytic choriomeningitis virus (strain Armstrong)) (P09992 whole entry, looked up): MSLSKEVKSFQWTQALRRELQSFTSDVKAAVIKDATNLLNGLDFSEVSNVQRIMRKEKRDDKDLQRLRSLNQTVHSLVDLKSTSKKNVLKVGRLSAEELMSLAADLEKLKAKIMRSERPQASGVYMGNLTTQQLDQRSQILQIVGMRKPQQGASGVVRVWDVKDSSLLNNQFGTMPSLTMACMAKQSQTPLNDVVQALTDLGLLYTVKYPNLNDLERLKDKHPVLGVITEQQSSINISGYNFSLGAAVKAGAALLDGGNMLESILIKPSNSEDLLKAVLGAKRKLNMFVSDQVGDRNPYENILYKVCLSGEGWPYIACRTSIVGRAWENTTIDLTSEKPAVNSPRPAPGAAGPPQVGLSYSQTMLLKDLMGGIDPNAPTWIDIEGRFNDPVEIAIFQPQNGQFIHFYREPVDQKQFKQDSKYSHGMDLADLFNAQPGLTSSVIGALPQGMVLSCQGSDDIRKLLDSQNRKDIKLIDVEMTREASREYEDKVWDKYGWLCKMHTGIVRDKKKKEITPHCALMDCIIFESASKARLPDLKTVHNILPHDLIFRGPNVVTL

Measured: Potency
Potency means the concentration at half of the fitted maximal effect.

COc1cc2ncnc(-n3nc(-c4ccccn4)nc3N)c2cc1OC
active: [1] 13700 nM | [2] 19300 nM | [3] 7690 nM | [4] 2430 nM

CCN(CC)CCCCNc1nc2cc(Cl)c(Cl)cc2nc1-c1ccc(-c2cccs2)s1
inactive: all assays above

Fc1ccc(Cl)cc1-c1nc(Nc2ccncc2)c2nccnc2n1
inactive: all assays above

NC(CO)C(=O)NNCc1ccc(O)c(O)c1O (stereo not given)
inactive: all assays above

CC(=O)NC(C)c1ccc(Oc2ccc(OC(C)C)cc2)cc1 (stereo not given)
inactive: all assays above

c1ccc2[nH]ccc2c1
inactive: all assays above

OCc1c[nH]c2ccccc12
inactive: all assays above

CC(C)C(C)(C)C(C)(C)C(C)(C)S
inactive: all assays above

O=C(O)Cc1ccccc1Oc1ccc(Cl)cc1Cl
inactive: all assays above

O=C1NS(=O)(=O)c2ccccc21
inactive: all assays above

O=c1cc(-c2ccccc2)oc2ccccc12
inactive: all assays above

CC(=O)N[C@@H](Cc1ccc(O)cc1)C(=O)O
inactive: all assays above

CCC(=C(c1ccccc1)c1ccc(OCCN(C)C)cc1)c1ccccc1
inactive: all assays above

COc1cc(N2CCC(N3CCN(C)CC3)CC2)ccc1Nc1ncc(Cl)c(Nc2ccccc2S(=O)(=O)C(C)C)n1
inactive: all assays above

CC(C)(C(=O)NCC(F)(F)C(F)(F)F)C(=O)N[C@@H]1C(=O)Nc2ccccc2-c2ccccc21
active: [1] 24300 nM | [2] 19300 nM | [3] 5440 nM | [4] 10900 nM

O=C(O)c1ccccc1NCCc1ccccc1
inactive: all assays above

CCCCOCCOc1nc(-c2ccc(C(=O)O)c(F)c2)sc1C
inactive: all assays above

C[C@@H](N)C(=O)O
inactive: all assays above

CCC=CC[C@H]1C(=O)CC[C@@H]1CC(=O)OC
inactive: all assays above

O=C(O)c1ccc2cc(-c3ccc(O)c(C45CC6CC(CC(C6)C4)C5)c3)ccc2c1
inactive: all assays above

NC(=O)c1ccc(-c2nc(-c3ccc4c(c3)OCO4)c(-c3ccccn3)[nH]2)cc1
inactive: all assays above

COc1ccc(CC2SC(=O)NC2=O)cc1C(=O)NCc1ccc(C(F)(F)F)cc1 (stereo not given)
active: [3] 38500 nM
inactive: all other assays above

CCOC(=O)c1c(C)n(C)c2ccc(O)cc12
inactive: all assays above

CCCCCCCCCCCCCC(=O)N[C@H](CO)[C@H](O)c1ccc([N+](=O)[O-])cc1
inactive: all assays above

COc1cc(S(N)(=O)=O)cc(C(=O)O)c1OC
inactive: all assays above

C=CCNC(N)=S
inactive: all assays above

Cc1ccc(-c2ncn(-c3ccc(Nc4nccc(-c5cccc(N6CCOCC6)c5)n4)cc3)n2)cn1
inactive: [1] | [4]
active: [2] 485 nM | [3] 485 nM

COc1ccccc1-c1cccc(-c2c(O)c3cc(C#N)c(Cl)cc3[nH]c2=O)c1
inactive: all assays above

CC(C)CCCC(C)CCCC(C)CCCCC(C)CCCC(C)CCCC(C)C (stereo not given)
inactive: all assays above

C[C@H](NC(=O)Cc1cc(F)cc(F)c1)C(=O)N[C@@H]1C(=O)N(C)c2ccccc2-c2ccccc21
inactive: all assays above

COc1ccc2c(c1)CC[C@H]1[C@@H]2CC[C@]2(C)[C@@H](NCCCCCCN3C(=O)C=CC3=O)CC[C@H]12
inactive: all assays above

COc1ccc2c(c1)c1c3n2CCN(C)C3=NCC1
inactive: all assays above

CO[C@H]1C=CC=C(C)C(=O)NC2=CC(=O)C(NCCN(C)C)=C(C[C@@H](C)C[C@H](OC)[C@@H](O)[C@@H](C)C=C(C)[C@@H]1OC(N)=O)C2=O
active: [1] 685 nM | [2] 611 nM | [3] 544 nM | [4] 306 nM

O=C(Nc1cccc(C2=NCCN2)c1)Nc1cccc(C2=NCCN2)c1
inactive: all assays above

O=C(NCCS(=O)(=O)c1ccc(C(F)(F)F)cn1)c1ccc(Cl)cc1
inactive: all assays above

O=C(Nc1ccccc1-c1cn2c(CN3CCNCC3)csc2n1)c1cnc2ccccc2n1
inactive: all assays above

CCCCc1ccc(NS(=O)(=O)c2ccc(C)c(C(=O)N3CCN(c4cccc(C)c4C)CC3)c2)cc1
inactive: all assays above

CC(C)C[C@H](NC(=O)[C@@H](O)[C@H](N)Cc1ccccc1)C(=O)O
inactive: all assays above

C=CCn1c(=O)c2cnc(Nc3ccc(N4CCN(C)CC4)cc3)nc2n1-c1cccc(C(C)(C)O)n1
active: [1] 685 nM | [2] 172 nM | [3] 611 nM | [4] 968 nM

CC(C)(C)COc1ccc(-n2cc(C(=O)O)cn2)cc1C#N
inactive: all assays above

COc1ccc(CCN2CCN(CCCc3ccccc3)CC2)cc1OC
inactive: all assays above

O=[N+]([O-])c1cccc(S(=O)(=O)NCCNS(=O)(=O)c2cccc([N+](=O)[O-])c2)c1
inactive: all assays above

O=C(O)c1ccccc1O
inactive: all assays above

COc1c(N2CCNC(C)C2)c(F)cc2c(=O)c(C(=O)O)cn(C3CC3)c12 (stereo not given)
inactive: all assays above

OC[C@H](Cc1ccccc1)Nc1nc(Oc2ccc3c(c2)CCC3)nc2c1ncn2Cc1ccc(-c2ccccc2)cc1
inactive: all assays above

Clc1ccccc1CN1CCc2sccc2C1
inactive: all assays above

CS(=O)(=O)Oc1ccc2c(NC(N)=O)c(C(=O)c3ccc(Cl)cc3Cl)oc2c1
active: [2] 27300 nM | [3] 27300 nM
inactive: [1] | [4]

C[C@@H](O[C@H]1OCCN(Cc2n[nH]c(=O)[nH]2)[C@@H]1c1ccc(F)cc1)c1cc(C(F)(F)F)cc(C(F)(F)F)c1
inactive: all assays above

CC1(C)OC2=C(C(=O)c3ccccc3C2=O)[C@H](NCc2ccccc2)[C@H]1O
active: [1] 2730 nM | [2] 3060 nM | [3] 2170 nM | [4] 863 nM

C[N+]1(C)C2CC(OC(=O)[C@H](CO)c3ccccc3)CC1C1OC12 (stereo not given in full)
inactive: all assays above

COc1ccc(C2=N[C@H](c3ccc(Cl)cc3)[C@H](c3ccc(Cl)cc3)N2C(=O)N2CCNC(=O)C2)c(OC(C)C)c1
inactive: all assays above

CN(C(=O)C(Cl)Cl)c1ccc(OC(=O)c2ccco2)cc1
inactive: all assays above

CC(C)(C)C(O)/C=C/c1ccc2c(c1)OCO2 (stereo not given)
inactive: all assays above

Cc1cccc(-c2nn(C(=S)Nc3ccccc3)cc2-c2ccnc3ccccc23)n1
inactive: all assays above

CN1CCN(c2c(F)cc3c(=O)c(C(=O)O)cn4c3c2OCN4C)CC1
inactive: all assays above

CCOc1cc2ncc(C#N)c(Nc3ccc(F)c(Cl)c3)c2cc1NC(=O)C=CCN(C)C
active: [1] 10900 nM | [2] 1930 nM | [3] 19300 nM | [4] 24300 nM

Nc1cccc(S(=O)(=O)N2CCCN(S(=O)(=O)c3ccc4c(c3)OCCO4)CC2)c1
inactive: all assays above

Nc1nc2c(ncn2CCC(CO)CO)c(=O)[nH]1
inactive: all assays above

Oc1cccc(-c2nc(N3CCOCC3)c3oc4ncccc4c3n2)c1
active: [1] 993 nM | [2] 885 nM | [3] 1400 nM | [4] 1400 nM

CC[C@@H]1C(=O)OC[C@@H]1Cc1cncn1C
inactive: all assays above
